Results from the supplement of paper PMC11732987, “Enantioselective OTUD7B fragment discovery through chemoproteomics screening and high-throughput optimisation” (Communications Chemistry, 2025).

Key:
Assay in all cases: log2 ratio of Biotin-Ahx-Ub-VS probe labelling (fragment/DMSO); higher = less target engagement (more negative = stronger competition), active = hit call of the paper (q ≤ 0.05, log2 ratio ≤ -1)
Conditions in all cases: compound concentration: 200 uM; treatment time: 3 h
USP9X = USP9X (UniProt Q93008)
Method in brief: (§1)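 HEK293T lysate (495 µg per sample, in Tris/CHAPS/IGEPAL buffer with protease inhibitors) was exposed in triplicate for 3 h to fragment at 200 µM or to vehicle, then to Biotin-Ahx-Ub-VS at 0.5 µM final for 1 h. Labelled DUBs were enriched on NeutrAvidin, digested with LysC and trypsin, and analysed by diaPASEF LC-MS/MS. Spectronaut label-free quantities were normalised to the global median, and values are average log2 ratios of fragment over vehicle from an unpaired t-test. Only proteins with ≥2 unique peptides were used.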

UniProt O00487 = molecular target: UniProt O00487
Chain of UniProt O00487 (O00487 whole entry): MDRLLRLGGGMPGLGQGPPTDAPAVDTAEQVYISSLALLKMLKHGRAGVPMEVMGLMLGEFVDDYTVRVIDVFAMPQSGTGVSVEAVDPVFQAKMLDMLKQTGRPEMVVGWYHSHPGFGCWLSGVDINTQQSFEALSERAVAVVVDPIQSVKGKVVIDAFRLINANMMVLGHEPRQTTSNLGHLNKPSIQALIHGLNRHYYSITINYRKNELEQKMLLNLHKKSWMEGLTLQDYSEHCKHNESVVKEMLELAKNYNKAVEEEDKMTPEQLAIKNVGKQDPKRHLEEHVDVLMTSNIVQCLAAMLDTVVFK
Method in brief: as §1

UniProt O00507 = molecular target: UniProt O00507
Chain of UniProt O00507 (O00507 whole entry): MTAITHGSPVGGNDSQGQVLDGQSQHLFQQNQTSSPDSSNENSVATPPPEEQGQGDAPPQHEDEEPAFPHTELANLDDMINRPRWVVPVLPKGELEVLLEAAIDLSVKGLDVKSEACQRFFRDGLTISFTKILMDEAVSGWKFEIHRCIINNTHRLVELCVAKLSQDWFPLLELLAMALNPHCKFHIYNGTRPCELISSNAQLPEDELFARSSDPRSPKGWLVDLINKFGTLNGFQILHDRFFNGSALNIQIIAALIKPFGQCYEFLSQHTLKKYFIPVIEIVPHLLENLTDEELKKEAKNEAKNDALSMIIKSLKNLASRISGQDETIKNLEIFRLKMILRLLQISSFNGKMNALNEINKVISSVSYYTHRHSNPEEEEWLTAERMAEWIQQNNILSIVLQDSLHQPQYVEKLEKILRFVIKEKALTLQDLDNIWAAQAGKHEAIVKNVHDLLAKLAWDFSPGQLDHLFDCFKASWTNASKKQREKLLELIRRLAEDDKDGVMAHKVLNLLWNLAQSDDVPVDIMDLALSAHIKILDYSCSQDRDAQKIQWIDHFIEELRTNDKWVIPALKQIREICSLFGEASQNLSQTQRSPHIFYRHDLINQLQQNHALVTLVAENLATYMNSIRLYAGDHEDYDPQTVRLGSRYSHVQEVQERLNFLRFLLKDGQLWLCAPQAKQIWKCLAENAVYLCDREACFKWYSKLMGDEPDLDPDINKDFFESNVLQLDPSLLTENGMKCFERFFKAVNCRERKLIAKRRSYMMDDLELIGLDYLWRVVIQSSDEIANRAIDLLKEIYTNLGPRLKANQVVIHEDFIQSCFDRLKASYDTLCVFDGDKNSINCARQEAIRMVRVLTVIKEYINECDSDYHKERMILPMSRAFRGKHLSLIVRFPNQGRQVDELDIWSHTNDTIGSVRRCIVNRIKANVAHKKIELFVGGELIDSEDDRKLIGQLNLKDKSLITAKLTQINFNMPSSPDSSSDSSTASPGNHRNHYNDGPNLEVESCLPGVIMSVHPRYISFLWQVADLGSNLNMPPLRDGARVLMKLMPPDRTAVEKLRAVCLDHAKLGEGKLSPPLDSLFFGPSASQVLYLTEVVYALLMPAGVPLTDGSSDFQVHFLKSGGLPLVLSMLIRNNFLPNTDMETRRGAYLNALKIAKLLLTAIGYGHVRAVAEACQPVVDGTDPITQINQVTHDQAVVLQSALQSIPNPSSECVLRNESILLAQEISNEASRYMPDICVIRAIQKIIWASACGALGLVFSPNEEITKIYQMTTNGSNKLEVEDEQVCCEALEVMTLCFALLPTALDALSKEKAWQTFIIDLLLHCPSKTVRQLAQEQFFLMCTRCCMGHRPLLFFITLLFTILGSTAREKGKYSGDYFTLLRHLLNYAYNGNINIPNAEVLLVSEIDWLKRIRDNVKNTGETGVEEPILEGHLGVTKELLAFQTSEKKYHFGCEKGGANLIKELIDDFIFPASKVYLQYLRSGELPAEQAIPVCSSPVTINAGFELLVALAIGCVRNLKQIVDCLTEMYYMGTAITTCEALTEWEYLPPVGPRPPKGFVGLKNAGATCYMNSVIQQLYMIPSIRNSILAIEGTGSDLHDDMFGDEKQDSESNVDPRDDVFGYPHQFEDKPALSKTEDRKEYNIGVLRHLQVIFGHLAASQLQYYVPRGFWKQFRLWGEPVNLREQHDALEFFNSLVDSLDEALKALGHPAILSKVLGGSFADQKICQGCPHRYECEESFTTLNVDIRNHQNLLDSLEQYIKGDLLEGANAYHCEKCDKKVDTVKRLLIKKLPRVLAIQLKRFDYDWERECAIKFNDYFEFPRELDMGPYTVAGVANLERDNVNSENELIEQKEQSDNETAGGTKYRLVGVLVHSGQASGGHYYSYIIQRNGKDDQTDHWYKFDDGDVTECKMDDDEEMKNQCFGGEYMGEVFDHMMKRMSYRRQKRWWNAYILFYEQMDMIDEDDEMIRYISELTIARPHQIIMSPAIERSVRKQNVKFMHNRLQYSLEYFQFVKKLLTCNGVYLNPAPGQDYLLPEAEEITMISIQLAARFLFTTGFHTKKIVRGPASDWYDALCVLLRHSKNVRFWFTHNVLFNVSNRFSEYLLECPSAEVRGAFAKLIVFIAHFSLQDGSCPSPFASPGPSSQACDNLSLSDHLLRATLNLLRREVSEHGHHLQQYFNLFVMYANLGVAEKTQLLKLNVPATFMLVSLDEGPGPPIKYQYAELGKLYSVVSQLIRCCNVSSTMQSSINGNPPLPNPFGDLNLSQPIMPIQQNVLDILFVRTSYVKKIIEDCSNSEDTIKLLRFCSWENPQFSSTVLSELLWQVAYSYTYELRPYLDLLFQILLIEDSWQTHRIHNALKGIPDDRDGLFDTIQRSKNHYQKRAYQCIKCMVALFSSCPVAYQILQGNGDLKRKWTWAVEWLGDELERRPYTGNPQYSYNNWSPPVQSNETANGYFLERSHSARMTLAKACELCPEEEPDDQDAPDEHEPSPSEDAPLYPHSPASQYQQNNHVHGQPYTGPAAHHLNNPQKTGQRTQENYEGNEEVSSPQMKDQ
Method in brief: as §1

UniProt P51784 = molecular target: UniProt P51784
Chain of UniProt P51784 (P51784 whole entry): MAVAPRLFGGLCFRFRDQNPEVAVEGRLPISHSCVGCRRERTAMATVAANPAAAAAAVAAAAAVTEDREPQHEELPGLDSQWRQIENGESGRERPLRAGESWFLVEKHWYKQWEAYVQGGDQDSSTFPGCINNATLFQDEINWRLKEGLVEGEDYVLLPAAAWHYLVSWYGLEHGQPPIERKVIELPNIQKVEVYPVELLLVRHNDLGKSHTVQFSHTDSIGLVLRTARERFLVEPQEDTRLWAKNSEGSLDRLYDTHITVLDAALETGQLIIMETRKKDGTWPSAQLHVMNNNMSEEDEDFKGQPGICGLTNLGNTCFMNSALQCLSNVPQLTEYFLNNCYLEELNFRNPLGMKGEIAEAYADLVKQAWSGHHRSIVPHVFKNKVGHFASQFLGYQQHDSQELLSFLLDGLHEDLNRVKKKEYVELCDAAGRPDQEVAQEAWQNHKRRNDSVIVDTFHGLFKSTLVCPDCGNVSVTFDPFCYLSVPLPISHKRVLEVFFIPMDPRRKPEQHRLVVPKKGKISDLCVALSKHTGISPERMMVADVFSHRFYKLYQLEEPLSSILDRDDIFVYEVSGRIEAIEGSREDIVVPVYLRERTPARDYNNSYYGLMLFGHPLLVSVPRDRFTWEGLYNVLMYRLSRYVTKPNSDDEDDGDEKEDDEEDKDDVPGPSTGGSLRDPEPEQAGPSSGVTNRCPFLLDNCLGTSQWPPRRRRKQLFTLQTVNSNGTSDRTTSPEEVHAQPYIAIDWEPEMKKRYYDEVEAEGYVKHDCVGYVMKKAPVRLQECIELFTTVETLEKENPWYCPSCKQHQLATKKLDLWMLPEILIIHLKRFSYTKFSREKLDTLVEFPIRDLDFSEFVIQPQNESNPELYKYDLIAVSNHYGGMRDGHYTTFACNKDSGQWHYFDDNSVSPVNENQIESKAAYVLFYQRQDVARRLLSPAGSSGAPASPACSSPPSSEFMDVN
Method in brief: as §1

UniProt Q5T2D3 = molecular target: T1, UniProt Q5T2D3
T1 sequence (whole entry): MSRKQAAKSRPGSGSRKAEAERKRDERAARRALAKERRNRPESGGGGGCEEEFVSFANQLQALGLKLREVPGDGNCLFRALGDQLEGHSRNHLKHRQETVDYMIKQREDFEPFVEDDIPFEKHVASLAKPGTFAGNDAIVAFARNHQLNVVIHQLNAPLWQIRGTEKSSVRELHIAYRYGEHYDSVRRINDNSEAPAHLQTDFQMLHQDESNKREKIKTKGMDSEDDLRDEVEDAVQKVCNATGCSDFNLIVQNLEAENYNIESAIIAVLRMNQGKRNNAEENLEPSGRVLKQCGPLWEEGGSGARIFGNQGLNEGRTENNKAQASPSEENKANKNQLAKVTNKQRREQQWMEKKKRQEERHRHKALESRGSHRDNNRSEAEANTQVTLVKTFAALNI
Method in brief: as §1

UniProt Q8TE49 = molecular target: T2, UniProt Q8TE49
T2 sequence (whole entry): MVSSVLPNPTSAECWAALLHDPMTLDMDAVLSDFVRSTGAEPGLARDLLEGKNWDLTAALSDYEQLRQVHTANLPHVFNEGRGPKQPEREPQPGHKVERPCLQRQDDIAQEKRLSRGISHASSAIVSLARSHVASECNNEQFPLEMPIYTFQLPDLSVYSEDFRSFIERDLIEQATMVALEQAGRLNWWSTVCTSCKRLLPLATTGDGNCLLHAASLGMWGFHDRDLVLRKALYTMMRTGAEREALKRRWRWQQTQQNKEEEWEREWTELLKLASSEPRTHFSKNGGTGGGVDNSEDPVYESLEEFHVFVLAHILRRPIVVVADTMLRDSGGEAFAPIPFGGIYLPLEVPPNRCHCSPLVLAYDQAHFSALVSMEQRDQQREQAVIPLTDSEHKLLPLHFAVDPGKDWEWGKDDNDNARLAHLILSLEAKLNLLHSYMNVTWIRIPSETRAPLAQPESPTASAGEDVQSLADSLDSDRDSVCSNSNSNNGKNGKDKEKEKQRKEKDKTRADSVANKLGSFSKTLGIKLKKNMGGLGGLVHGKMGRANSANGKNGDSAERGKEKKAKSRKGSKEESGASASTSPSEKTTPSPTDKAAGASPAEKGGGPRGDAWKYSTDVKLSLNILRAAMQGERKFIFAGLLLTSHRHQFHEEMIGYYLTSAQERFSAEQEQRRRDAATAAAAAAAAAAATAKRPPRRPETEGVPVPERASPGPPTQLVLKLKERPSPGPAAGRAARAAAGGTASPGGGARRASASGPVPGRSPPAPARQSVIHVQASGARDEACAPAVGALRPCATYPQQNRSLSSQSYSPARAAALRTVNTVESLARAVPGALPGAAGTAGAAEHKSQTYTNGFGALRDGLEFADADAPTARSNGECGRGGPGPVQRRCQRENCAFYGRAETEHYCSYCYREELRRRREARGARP
Method in brief: as §1

UniProt Q9P2H5 = molecular target: T3, UniProt Q9P2H5
T3 sequence (whole entry): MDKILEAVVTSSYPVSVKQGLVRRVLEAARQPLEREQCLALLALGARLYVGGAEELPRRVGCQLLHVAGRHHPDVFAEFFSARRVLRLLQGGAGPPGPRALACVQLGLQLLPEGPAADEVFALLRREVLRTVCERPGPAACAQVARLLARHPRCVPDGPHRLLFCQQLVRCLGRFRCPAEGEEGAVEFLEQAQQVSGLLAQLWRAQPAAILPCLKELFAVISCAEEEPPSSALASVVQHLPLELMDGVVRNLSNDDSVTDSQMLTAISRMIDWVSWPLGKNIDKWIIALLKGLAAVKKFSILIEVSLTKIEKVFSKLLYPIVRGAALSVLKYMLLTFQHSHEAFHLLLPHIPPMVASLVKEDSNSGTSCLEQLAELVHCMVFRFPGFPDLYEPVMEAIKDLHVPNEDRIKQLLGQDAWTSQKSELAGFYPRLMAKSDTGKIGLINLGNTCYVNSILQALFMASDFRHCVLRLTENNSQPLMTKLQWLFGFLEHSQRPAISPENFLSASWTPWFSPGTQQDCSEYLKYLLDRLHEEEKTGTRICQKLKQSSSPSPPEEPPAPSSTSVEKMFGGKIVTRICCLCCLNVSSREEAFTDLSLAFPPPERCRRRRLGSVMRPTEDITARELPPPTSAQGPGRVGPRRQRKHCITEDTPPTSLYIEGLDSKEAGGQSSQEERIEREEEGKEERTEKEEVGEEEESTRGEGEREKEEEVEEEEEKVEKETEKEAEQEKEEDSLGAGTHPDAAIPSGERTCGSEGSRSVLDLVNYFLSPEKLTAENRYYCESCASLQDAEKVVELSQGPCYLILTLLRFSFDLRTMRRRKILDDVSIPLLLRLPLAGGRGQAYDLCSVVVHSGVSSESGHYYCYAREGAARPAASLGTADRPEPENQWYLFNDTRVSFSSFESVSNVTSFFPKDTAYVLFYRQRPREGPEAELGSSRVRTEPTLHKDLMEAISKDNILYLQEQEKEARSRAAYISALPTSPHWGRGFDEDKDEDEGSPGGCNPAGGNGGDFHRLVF
Method in brief: as §1

UniProt Q9UGI0 = molecular target: T4, UniProt Q9UGI0
T4 sequence (whole entry): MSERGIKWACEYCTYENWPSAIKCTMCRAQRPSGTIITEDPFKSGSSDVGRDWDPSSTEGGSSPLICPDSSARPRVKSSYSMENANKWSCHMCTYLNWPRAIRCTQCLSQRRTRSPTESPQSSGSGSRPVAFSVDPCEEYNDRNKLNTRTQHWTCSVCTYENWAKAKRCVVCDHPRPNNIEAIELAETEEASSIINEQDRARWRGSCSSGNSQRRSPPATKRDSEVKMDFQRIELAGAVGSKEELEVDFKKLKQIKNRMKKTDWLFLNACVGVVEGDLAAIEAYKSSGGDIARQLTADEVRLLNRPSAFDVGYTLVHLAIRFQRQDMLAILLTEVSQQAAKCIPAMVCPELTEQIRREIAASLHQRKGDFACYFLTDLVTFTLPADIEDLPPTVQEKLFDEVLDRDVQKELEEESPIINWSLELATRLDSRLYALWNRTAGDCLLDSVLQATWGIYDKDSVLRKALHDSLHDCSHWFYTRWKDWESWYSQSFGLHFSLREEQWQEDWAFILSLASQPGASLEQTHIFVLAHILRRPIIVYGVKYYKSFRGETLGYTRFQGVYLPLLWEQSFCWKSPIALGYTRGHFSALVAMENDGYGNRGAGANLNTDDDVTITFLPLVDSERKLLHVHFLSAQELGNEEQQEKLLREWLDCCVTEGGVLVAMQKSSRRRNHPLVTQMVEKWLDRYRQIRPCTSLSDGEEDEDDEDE
Method in brief: as §1

YOD1 = molecular target: T5, YOD1 (UniProt Q5VVQ6)
T5 sequence (whole entry): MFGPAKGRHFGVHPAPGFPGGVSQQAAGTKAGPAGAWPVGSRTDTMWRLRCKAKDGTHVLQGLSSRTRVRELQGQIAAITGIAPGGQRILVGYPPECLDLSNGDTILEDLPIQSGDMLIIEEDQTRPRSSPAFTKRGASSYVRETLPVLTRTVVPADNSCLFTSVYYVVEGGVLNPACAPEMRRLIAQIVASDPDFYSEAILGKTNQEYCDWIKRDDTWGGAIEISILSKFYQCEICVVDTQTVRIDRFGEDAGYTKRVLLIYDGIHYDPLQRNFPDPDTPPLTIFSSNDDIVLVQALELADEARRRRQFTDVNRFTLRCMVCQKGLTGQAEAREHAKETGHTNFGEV
Method in brief: as §1

Measured: log2 ratio of Biotin-Ahx-Ub-VS probe labelling

Cc1ccccc1OCC(=O)N1CCN(C(=O)CCl)CC1
inactive: USP9X -0.0136 | UniProt O00487 0.0797 | UniProt O00507 0.258 | UniProt P51784 -0.215 | UniProt Q5T2D3 -0.106 | UniProt Q8TE49 -0.335 | UniProt Q9P2H5 -0.172 | UniProt Q9UGI0 -0.104 | YOD1 -0.00243
